Compound activity (PubChem)
Most compounds without a hit are left out; they make up all but 4.1% or so of the library.
BoNT A protease: blocks Botulinum neurotoxin A light chain protease; multiplex microsphere protease substrate cleavage, flow cytometry; inhibition, % at 10 µM; hit rate 0.17% among 360,000; AID 588499; note: plate controls were buffer without enzyme for full effect and enzyme alone for no effect
BoNT-F LC inh: BoNT F light chain protease inhibition | Multiplex microsphere protease cleavage assay, flow cytometry | inhibition, % at 10 µM | hit rate 0.22% among 360,000; in the data active = inhibition above about 35%, passing the limit was not always enough; inconclusive = no clear call, values can overlap the other calls; note: plate controls were buffer without enzyme for full effect and enzyme alone for no effect
MazF activator: increases E. coli MazEF RNase cleavage of RNA. FAM/BHQ RNA-DNA oligo cleavage fluorescence, 5 h. activation, % at 20 µM. hit rate 0.32% among 350,000; in the data active = activation above about 50%
Target sequence (P0AE70 whole entry, looked up): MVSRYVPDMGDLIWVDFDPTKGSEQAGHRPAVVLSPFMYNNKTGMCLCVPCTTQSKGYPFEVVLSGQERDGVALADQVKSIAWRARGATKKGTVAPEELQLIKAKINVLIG
Anthrax LF prot: inhibitors of Bacillus anthracis lethal factor protease. multiplex microsphere protease cleavage assay, LF. AID 588501. hit rate 0.12% among 360,000. inhibition, % at 10 µM. P15917; note: plate controls were buffer without enzyme for full effect and enzyme alone for no effect
DUSP3 inh: inhibitors of human VHR1 phosphatase (DUSP3) | recombinant VHR phosphatase, pNPP absorbance | AID 1654 | hit rate 0.52% among 290,000 | inhibition, % at 13.3 µM; in the data active = inhibition above about 50%
Target sequence (P51452 whole entry, looked up): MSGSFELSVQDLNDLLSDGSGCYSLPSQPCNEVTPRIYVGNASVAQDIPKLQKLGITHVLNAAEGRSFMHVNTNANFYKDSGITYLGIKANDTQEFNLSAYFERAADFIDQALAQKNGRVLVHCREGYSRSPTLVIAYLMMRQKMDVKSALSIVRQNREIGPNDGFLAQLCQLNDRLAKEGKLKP
Autofluor counter: flagged as autofluorescent in microsphere protease counterscreen; AID 624483; hit rate 3.1% among 360,000; compound autofluorescence counterscreen, microsphere flow cytometry; stronger effect = higher value; fluorescence intensity (test concentration not listed); in the data active = fluorescence intensity above about 16000; inconclusive = no clear call, values can overlap the other calls
* marks the source's active call; other numbers are inactive results. Cut-off read from the data, not from the text of the source, unless noted: active = inhibition above about 30%; inconclusive = no clear call, values can overlap the other calls; inactive = below that.

For COc1cc(-c2nnc3sc(-c4ccco4)nn23)cc(OC)c1OC the results were BoNT A protease inconclusive, BoNT-F LC inh -5, MazF activator -8, Anthrax LF prot -2, DUSP3 inh 15 and Autofluor counter 23532*.
Cn1c(=O)[nH]c(=O)c2c1nc(CN1CCN(c3cccc(Cl)c3)CC1)n2CCc1ccccc1 was read as BoNT A protease -2, BoNT-F LC inh -9, MazF activator -5, Anthrax LF prot -2, DUSP3 inh 0 and Autofluor counter 16970*.
`COc1ccc(N2CCN(C(=O)COC(=O)c3ccc(C)o3)CC2)cc1` gave MazF activator 6.
For Cc1cc(=O)[nH]c(SCc2nc3ncccn3c2Br)n1 the results were BoNT A protease -2, BoNT-F LC inh -4, MazF activator 5, Anthrax LF prot -1, DUSP3 inh 17 and Autofluor counter 24282*.
COc1cc(C2Nc3ccc4ncccc4c3C3=C2C(=O)CC(C)(C)C3)cc(OC)c1O (stereo not drawn) was read as BoNT A protease -1, BoNT-F LC inh 1, MazF activator 8, Anthrax LF prot 1, DUSP3 inh -4 and Autofluor counter 23335*.
Screening COCCN1CSC(=S)N(Cc2ccco2)C1 returned BoNT A protease 4, BoNT-F LC inh 6, MazF activator 1, Anthrax LF prot 0, DUSP3 inh 25 and Autofluor counter 21084*.
For O=C(Cc1ccccc1)c1ccc(N2CCOCC2)cc1 the results were BoNT A protease 0, BoNT-F LC inh 6, MazF activator 0, Anthrax LF prot 8 and Autofluor counter 4126.
For Cc1ccc(Nc2nc(C)c(CCC(C)C)c(=O)[nH]2)cc1 the results were BoNT A protease 1, BoNT-F LC inh -5, MazF activator 1, Anthrax LF prot -2, DUSP3 inh 10 and Autofluor counter 3586.
For COc1cc(Cl)cc(C2NC(=O)NC(C)=C2C(C)=O)c1OCC(=O)O (stereo not drawn) the results were BoNT A protease -3, BoNT-F LC inh -4, MazF activator 5, Anthrax LF prot -4, DUSP3 inh 14 and Autofluor counter 16937*.
Screening Cc1ccccc1NC(=O)Nc1cc(S(N)(=O)=O)ccc1C returned BoNT A protease 0, BoNT-F LC inh 2, MazF activator -4, Anthrax LF prot -2, DUSP3 inh 6 and Autofluor counter 8027.
CCc1nc(SCC(=O)c2ccc(Cl)s2)c2oc3ccccc3c2n1 was read as BoNT A protease 0, BoNT-F LC inh -1, MazF activator -27, Anthrax LF prot -2, DUSP3 inh 14 and Autofluor counter 16776*.
Cc1ccc(C2C3CN(C(C)C)CC=C3C(C#N)=C(N)C2(C#N)C#N)cc1 (stereo not drawn) was read as BoNT A protease 3, BoNT-F LC inh 4, MazF activator 156*, Anthrax LF prot 0, DUSP3 inh 17 and Autofluor counter 6126.
CCOC(=O)C1=CCN(S(=O)(=O)c2ccc(Br)cc2)C1c1ccc(C)cc1 (stereo not drawn) was read as BoNT A protease 0, BoNT-F LC inh -8, Anthrax LF prot -7 and Autofluor counter 4429.
COc1ccc2cc(C3(C)NC(=O)N(CC(=O)NCc4ccco4)C3=O)ccc2c1 (stereo not drawn) was read as BoNT A protease 1, BoNT-F LC inh 1, MazF activator 3, Anthrax LF prot -2, DUSP3 inh 22 and Autofluor counter 21910*.
Screening O=C(CSCc1ccccc1)NCc1ccc2c(c1)OCO2 returned BoNT A protease 0, BoNT-F LC inh -6, MazF activator -5, Anthrax LF prot 0, DUSP3 inh 44 and Autofluor counter 2353.
For CCCCN(C=O)c1c(CC)nc2c(OCC(=O)c3ccc(F)cc3)cccn12 the results were BoNT A protease 0, BoNT-F LC inh -7, Anthrax LF prot 0 and Autofluor counter 4199.
`CCCN1CCN(C2CCCCC2NS(=O)(=O)c2ccccc2)CC1` (stereo not drawn) gave BoNT A protease 0, BoNT-F LC inh 2, MazF activator 1, Anthrax LF prot 1, DUSP3 inh 38 and Autofluor counter 5659.
Screening FC(F)(F)c1ccc2c(c1)n(Cc1ccccc1)c1[n+]2CCCCC1 returned BoNT A protease 7, BoNT-F LC inh 17, MazF activator 1, Anthrax LF prot -2, DUSP3 inh -2 and Autofluor counter 20850*.
COc1ccc(Sc2nc(-c3ccccn3)ncc2OC)cc1 was read as BoNT A protease -2, BoNT-F LC inh 2, MazF activator 14, Anthrax LF prot 2, DUSP3 inh 20 and Autofluor counter 4049.
